Records with an inconclusive call do not appear. A call without a number means that no potency is given here. A number with no mark means an inactive call. Calls of active or inactive are those of the source. Calls come from the whole dose curve; as a rule, active = well fitted curve in the direction sought with a large enough effect in the repeat runs; inconclusive = weak or mixed curves; inactive = no such curve, though single readings can be large; an effect the other way counts as inactive or inconclusive.
Each compound was assayed against Nuclear receptor subfamily 1 group I member 2 (Rattus norvegicus) (UniProt Q9R1A7) (assay: Rat pregnane X receptor (rPXR) activation by small molecules, qHTS assay (AID 1346983; note: nearly all actives have a fitted effect of over 20% in size)). Settings: rPXR luciferase reporter cells, One-Glo luminescence, 24 h; max activation: stronger effect = higher value.
Outline: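 Luminescent readout (One-Glo luciferase, 30 min room temperature) followed 24 hr compound treatment at 37 C of rPXR cells plated 2,000 per well and preincubated 5hr; qHTS format with compounds delivered in DMSO.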

Chain of Nuclear receptor subfamily 1 group I member 2 (Rattus norvegicus) (Q9R1A7 whole entry, looked up): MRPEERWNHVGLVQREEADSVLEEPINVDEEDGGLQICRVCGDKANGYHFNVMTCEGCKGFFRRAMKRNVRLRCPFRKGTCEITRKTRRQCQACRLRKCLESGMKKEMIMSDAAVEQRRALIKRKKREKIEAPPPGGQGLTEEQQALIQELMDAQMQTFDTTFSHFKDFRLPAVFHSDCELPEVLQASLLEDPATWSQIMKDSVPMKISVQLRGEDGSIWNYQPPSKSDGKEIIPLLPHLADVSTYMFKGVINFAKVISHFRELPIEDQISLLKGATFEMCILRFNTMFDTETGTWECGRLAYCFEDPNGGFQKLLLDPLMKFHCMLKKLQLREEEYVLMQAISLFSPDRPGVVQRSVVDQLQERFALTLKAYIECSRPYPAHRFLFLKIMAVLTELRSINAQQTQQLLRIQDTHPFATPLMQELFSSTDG

SMILES | max activation
CNCc1ccccc1 | -0.758%
NS(=O)(=O)c1ccc(Cl)c(S(N)(=O)=O)c1 | -3.93%
O=c1[nH]c(=O)c2[nH]c(=O)[nH]c2[nH]1 | -2.16%
CCC1Nc2cc(Cl)c(S(N)(=O)=O)cc2S(=O)(=O)N1 (stereo not given) | -2.65%
Cc1oc(=O)oc1CN1CCN(c2cc3c(cc2F)c(=O)c(C(=O)O)c2n3C(C)S2)CC1 (stereo not given) | -2.98%
COc1cc2c(Nc3ccc(Br)cc3F)ncnc2cc1OCC1CCN(C)CC1 | -20.7%
NC(=O)C1(N2CCCCC2)CCN(CCCC(=O)c2ccc(F)cc2)CC1 | 0.444%
O=c1[nH]c(=O)c2ccccc2o1 | -5.11%
Nc1ccc(S(=O)(=O)NC(=O)c2ccccc2)cc1 | -3.91%
CC(=O)Nc1ncc([N+](=O)[O-])s1 | -3.65%
Cn1c(=O)c2c(ncn2CC2OCCO2)n(C)c1=O | 6.17%
CN[C@@H]1[C@H](O)[C@H](NC)[C@H]2O[C@@]3(O)C(=O)C[C@@H](C)O[C@H]3O[C@@H]2[C@H]1O | -0.189%
O=C(Nc1cccc(C2=NCCN2)c1)Nc1cccc(C2=NCCN2)c1 | -0.171%
Cc1ccc(S(=O)(=O)NC(=O)NC2CCCCCCC2)cc1 | -1.92%
O=C(Oc1ccccc1C(=O)O)c1ccccc1O | -2.38%
NC(=O)NC(=O)Cc1ccccc1 | -4.53%

What follows are compounds tested against Nuclear receptor subfamily 1 group I member 2 (Homo sapiens) (UniProt O75469) (assay: CYP3A4 induction through human pregnane X receptor (PXR) by small molecules, qHTS assay (AID 1346984; note: nearly all actives have a fitted effect of over 40% in size)). Settings: DPX-2 HepG2 PXR, CYP3A4-luciferin luminescence, 24 h; series mostly up to 46.1 µM.
Outline: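 After 24 h at 37C with compound, DPX-2 cells (HepG2, co-transfected PXR response element and CYP3A4 promoter-luciferase) got 3uM final P450-Glo Luciferin-IPA for 3 h; One-Glo luminescence followed.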

SMILES | outcome
O=C(O)/C=C/c1ccccc1 | inactive
COc1ccc(/C=N/NC(=O)c2ccncc2)cc1OC | inactive
NS(=O)(=O)c1cc2c(cc1Cl)NC(C(Cl)Cl)NS2(=O)=O (stereo not given) | inactive
Nc1ccc(/C=C/c2ccc(N)cc2S(=O)(=O)O)c(S(=O)(=O)O)c1 | inactive
Cc1c(C(C)C)c(=O)n(-c2ccccc2)n1C | inactive
O=C(CN1CCN(Cc2ccc3c(c2)OCO3)CC1)N1c2ccccc2Sc2ccccc21 | inactive
Nc1ccc(S(=O)(=O)Nc2ccccn2)cc1 | inactive
CC(C)(CO)[C@@H](O)C(=O)NCCCO | inactive
COCC(=O)Nc1c(I)c(C(=O)NCC(O)CO)c(I)c(C(=O)N(C)CC(O)CO)c1I (stereo not given) | inactive
O=c1cc(O)c(Cl)c[nH]1 | inactive
COc1cc2c3cc1Oc1cc(ccc1O)C[C@@H]1c4c(cc(OC)c(O)c4Oc4ccc(cc4)C[C@@H]3N(C)CC2)CC[N+]1(C)C | inactive
O=C(/C=C/c1ccccc1)NCCO | inactive
CCNC(=O)/C=C/c1cccc(Br)c1 | inactive
NS(=O)(=O)c1cc2c(cc1Cl)NC(CC1CCCC1)NS2(=O)=O (stereo not given) | inactive
CC(=O)N(CC(O)CO)c1c(I)c(C(=O)NCC(O)CO)c(I)c(C(=O)NCC(O)CO)c1I (stereo not given) | inactive
CNCc1ccccc1 | inactive
NS(=O)(=O)c1ccc(Cl)c(S(N)(=O)=O)c1 | inactive
O=c1[nH]c(=O)c2[nH]c(=O)[nH]c2[nH]1 | inactive
CCC1Nc2cc(Cl)c(S(N)(=O)=O)cc2S(=O)(=O)N1 (stereo not given) | inactive
Cc1oc(=O)oc1CN1CCN(c2cc3c(cc2F)c(=O)c(C(=O)O)c2n3C(C)S2)CC1 (stereo not given) | inactive
COc1cc2c(Nc3ccc(Br)cc3F)ncnc2cc1OCC1CCN(C)CC1 | inactive
O=c1[nH]c(=O)c2ccccc2o1 | inactive
Nc1ccc(S(=O)(=O)NC(=O)c2ccccc2)cc1 | inactive
CC(=O)Nc1ncc([N+](=O)[O-])s1 | inactive
Cn1c(=O)c2c(ncn2CC2OCCO2)n(C)c1=O | inactive
CN[C@@H]1[C@H](O)[C@H](NC)[C@H]2O[C@@]3(O)C(=O)C[C@@H](C)O[C@H]3O[C@@H]2[C@H]1O | inactive
O=C(Nc1cccc(C2=NCCN2)c1)Nc1cccc(C2=NCCN2)c1 | inactive
Cc1ccc(S(=O)(=O)NC(=O)NC2CCCCCCC2)cc1 | inactive
O=C(Oc1ccccc1C(=O)O)c1ccccc1O | inactive
NC(=O)NC(=O)Cc1ccccc1 | inactive

These compounds were tested against Nuclear receptor subfamily 1 group I member 2 (Homo sapiens) (UniProt O75469) (assay: Human pregnane X receptor (PXR) activation by small molecules, qHTS assay (AID 1346985; note: nearly all actives have a fitted effect of over 40% in size; note: potency is the fitted concentration of half-maximal effect)). Settings: DPX-2 HepG2 CYP3A4-luciferase, 24 h; series mostly up to 38.3 µM.
Outline: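 DPX-2 cells (HepG2 co-transfected with a PXR response element and a CYP3A4-promoter luciferase construct) were seeded at 2,000 per well, rested 5 hr at 37C, then exposed to DMSO-dissolved compounds for 24 hr. Activation was read as luciferase luminescence.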

SMILES | Potency
NCCc1ccn[nH]1 | inactive
O=C(O)/C=C/c1ccccc1 | inactive
COc1ccc(/C=N/NC(=O)c2ccncc2)cc1OC | inactive
NS(=O)(=O)c1cc2c(cc1Cl)NC(C(Cl)Cl)NS2(=O)=O (stereo not given) | inactive
Nc1ccc(/C=C/c2ccc(N)cc2S(=O)(=O)O)c(S(=O)(=O)O)c1 | inactive
Cc1c(C(C)C)c(=O)n(-c2ccccc2)n1C | inactive
Nc1ccc(S(=O)(=O)Nc2ccccn2)cc1 | inactive
CC(C)(CO)[C@@H](O)C(=O)NCCCO | inactive
O=c1cc(O)c(Cl)c[nH]1 | inactive
COc1cc2c3cc1Oc1cc(ccc1O)C[C@@H]1c4c(cc(OC)c(O)c4Oc4ccc(cc4)C[C@@H]3N(C)CC2)CC[N+]1(C)C | inactive
O=C(/C=C/c1ccccc1)NCCO | inactive
CCNC(=O)/C=C/c1cccc(Br)c1 | inactive
NS(=O)(=O)c1cc2c(cc1Cl)NC(CC1CCCC1)NS2(=O)=O (stereo not given) | inactive
CC(=O)N(CC(O)CO)c1c(I)c(C(=O)NCC(O)CO)c(I)c(C(=O)NCC(O)CO)c1I (stereo not given) | inactive
CNCc1ccccc1 | inactive
NS(=O)(=O)c1ccc(Cl)c(S(N)(=O)=O)c1 | inactive
O=c1[nH]c(=O)c2[nH]c(=O)[nH]c2[nH]1 | inactive
CCC1Nc2cc(Cl)c(S(N)(=O)=O)cc2S(=O)(=O)N1 (stereo not given) | inactive
Cc1oc(=O)oc1CN1CCN(c2cc3c(cc2F)c(=O)c(C(=O)O)c2n3C(C)S2)CC1 (stereo not given) | inactive
COc1cc2c(Nc3ccc(Br)cc3F)ncnc2cc1OCC1CCN(C)CC1 | 14.1 µM (active)
NC(=O)C1(N2CCCCC2)CCN(CCCC(=O)c2ccc(F)cc2)CC1 | inactive
O=c1[nH]c(=O)c2ccccc2o1 | inactive
Nc1ccc(S(=O)(=O)NC(=O)c2ccccc2)cc1 | inactive
CC(=O)Nc1ncc([N+](=O)[O-])s1 | inactive
Cn1c(=O)c2c(ncn2CC2OCCO2)n(C)c1=O | inactive
CN[C@@H]1[C@H](O)[C@H](NC)[C@H]2O[C@@]3(O)C(=O)C[C@@H](C)O[C@H]3O[C@@H]2[C@H]1O | inactive
O=C(Nc1cccc(C2=NCCN2)c1)Nc1cccc(C2=NCCN2)c1 | inactive
O=C(Oc1ccccc1C(=O)O)c1ccccc1O | inactive
NC(=O)NC(=O)Cc1ccccc1 | inactive

From PubChem BioAssay (Tox21)
